From the supplement of paper PMC10849652
Of roughly 7,900 targets only a part is listed; those with a hit were picked by preference. About 0.6% of all pairs of compound and target were hits.

Assays:
Assay in all cases: log2 fold change, soluble protein after heating vs DMSO (PISA); higher = thermal stabilisation; K562 cells, 10 uM, 30 min; active = over 0.2 and 3.5 SD of the protein, either way, in both replicates (recomputed)
[1] = compound: COC1=CC=C(C=C1)CN2C=CC3=C2C=C(C=C3)C(=O)NO
In short: (§1)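 K562 cells at 2×10^6 cells/mL were treated for 30 min with 10 μM compound, and aliquots were heated for 3 min over 48°C-58°C before pooling. Extraction used PBS with 0.5% NP-40 at 4°C, and soluble protein was the supernatant after 21,000xg for 90 min, measured by TMTpro 16plex LC-MS/MS with channel sums equalised. Thermal stability values, relative to control samples and from duplicates, are log2 fold changes.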

filanesib = compound: CON(C)C(=O)N1N=C(c2cc(F)ccc2F)S[C@@]1(CCCN)c1ccccc1 [filanesib]
In short: as §1

zotarolimus = compound: CO[C@H]1C[C@@H]2CC[C@@H](C)[C@@](O)(O2)C(=O)C(=O)N2CCCC[C@H]2C(=O)O[C@H]([C@H](C)C[C@@H]2CC[C@H](n3cnnn3)[C@H](OC)C2)CC(=O)[C@H](C)/C=C(\C)[C@@H](O)[C@@H](OC)C(=O)[C@H](C)C[C@H](C)/C=C/C=C/C=C/1C [zotarolimus]
In short: as §1

idasanutlin = compound: COc1cc(C(=O)O)ccc1NC(=O)[C@@H]1N[C@@H](CC(C)(C)C)[C@](C#N)(c2ccc(Cl)cc2F)[C@H]1c1cccc(Cl)c1F [idasanutlin]
In short: as §1

alisertib = compound: COc1cc(Nc2ncc3c(n2)-c2ccc(Cl)cc2C(c2c(F)cccc2OC)=NC3)ccc1C(=O)O [alisertib]
In short: as §1

[2] = compound: COc1cc2nc(-c3cc(F)ccc3O)nc(N[C@@H]3CNC[C@H]3C(C)(C)O)c2cc1OC
In short: as §1

gefitinib = compound: COc1cc2ncnc(Nc3ccc(F)c(Cl)c3)c2cc1OCCCN1CCOCC1 [gefitinib]
In short: as §1

[3] = compound: COc1cccc2cc(-c3nc([C@H]4CC[C@H](C(=O)O)CC4)n4ncnc(N)c34)[nH]c12
In short: as §1

lapatinib = compound: CS(=O)(=O)CCNCc1ccc(-c2ccc3ncnc(Nc4ccc(OCc5cccc(F)c5)c(Cl)c4)c3c2)o1 [lapatinib]
In short: as §1

pictilisib = compound: CS(=O)(=O)N1CCN(Cc2cc3nc(-c4cccc5[nH]ncc45)nc(N4CCOCC4)c3s2)CC1 [pictilisib]
In short: as §1

[4] = compound: CS(=O)(=O)c1ccc(-c2cnc(N)c(C(=O)Nc3ccccc3)n2)cc1
In short: as §1

crizotinib = compound: C[C@@H](Oc1cc(-c2cnn(C3CCNCC3)c2)cnc1N)c1c(Cl)ccc(F)c1Cl [crizotinib]
In short: as §1

[5] = compound: C[C@@H]1COCCN1C2=NC(=NC(=C2)C3(CC3)S(=O)(=O)C)C4=C5C=CNC5=CC=C4
In short: as §1

[6] = compound: C[C@H](C1=CC=C(C=C1)C(=O)NC2=C3C=CNC3=NC=C2)N
In short: as §1

duvelisib = compound: C[C@H](Nc1ncnc2nc[nH]c12)c1cc2cccc(Cl)c2c(=O)n1-c1ccccc1 [duvelisib]
In short: as §1

gandotinib = compound: Cc1cc(Nc2cc(CN3CCOCC3)c3nc(C)c(Cc4ccc(Cl)cc4F)n3n2)n[nH]1 [gandotinib]
In short: as §1

tozasertib = compound: Cc1cc(Nc2cc(N3CCN(C)CC3)nc(Sc3ccc(NC(=O)C4CC4)cc3)n2)n[nH]1 [tozasertib]
In short: as §1

[7] = compound: Cc1cc(SCc2sc(-c3ccc(C(F)(F)F)cc3)nc2C)ccc1OCC(=O)O
In short: as §1

doramapimod = compound: Cc1ccc(-n2nc(C(C)(C)C)cc2NC(=O)Nc2ccc(OCCN3CCOCC3)c3ccccc23)cc1 [doramapimod]
In short: as §1

ispinesib = compound: Cc1ccc(C(=O)N(CCCN)[C@@H](c2nc3cc(Cl)ccc3c(=O)n2Cc2ccccc2)C(C)C)cc1 [ispinesib]
In short: as §1

Measured: log2 fold change

RPS16 (UniProt P62249)
inactive: [1] -0.117 | filanesib 0.092 | zotarolimus 0.025 | idasanutlin 0.093 | alisertib -0.167 | [2] -0.027 | gefitinib -0.014 | [3] -0.199 | lapatinib 0.046 | pictilisib -0.162 | [4] -0.107 | crizotinib 0 | [5] -0.353 | [6] 0.214 | duvelisib -0.118 | gandotinib 0.172 | tozasertib 0.021 | [7] -0.023 | doramapimod 0.055 | ispinesib -0.088

RPS25 (UniProt P62851)
inactive: [1] 0.006 | filanesib 0.145 | zotarolimus -0.015 | idasanutlin 0.061 | alisertib -0.143 | [2] -0.038 | gefitinib -0.022 | [3] -0.198 | lapatinib 0.038 | pictilisib -0.08 | [4] -0.101 | crizotinib -0.041 | [5] -0.286 | [6] 0.239 | duvelisib -0.083 | gandotinib 0.239 | tozasertib 0.028 | [7] 0.032 | doramapimod 0.178 | ispinesib -0.148

SEC23A (UniProt Q15436)
Sequence of UniProt Q15436 (Q15436 whole entry, looked up): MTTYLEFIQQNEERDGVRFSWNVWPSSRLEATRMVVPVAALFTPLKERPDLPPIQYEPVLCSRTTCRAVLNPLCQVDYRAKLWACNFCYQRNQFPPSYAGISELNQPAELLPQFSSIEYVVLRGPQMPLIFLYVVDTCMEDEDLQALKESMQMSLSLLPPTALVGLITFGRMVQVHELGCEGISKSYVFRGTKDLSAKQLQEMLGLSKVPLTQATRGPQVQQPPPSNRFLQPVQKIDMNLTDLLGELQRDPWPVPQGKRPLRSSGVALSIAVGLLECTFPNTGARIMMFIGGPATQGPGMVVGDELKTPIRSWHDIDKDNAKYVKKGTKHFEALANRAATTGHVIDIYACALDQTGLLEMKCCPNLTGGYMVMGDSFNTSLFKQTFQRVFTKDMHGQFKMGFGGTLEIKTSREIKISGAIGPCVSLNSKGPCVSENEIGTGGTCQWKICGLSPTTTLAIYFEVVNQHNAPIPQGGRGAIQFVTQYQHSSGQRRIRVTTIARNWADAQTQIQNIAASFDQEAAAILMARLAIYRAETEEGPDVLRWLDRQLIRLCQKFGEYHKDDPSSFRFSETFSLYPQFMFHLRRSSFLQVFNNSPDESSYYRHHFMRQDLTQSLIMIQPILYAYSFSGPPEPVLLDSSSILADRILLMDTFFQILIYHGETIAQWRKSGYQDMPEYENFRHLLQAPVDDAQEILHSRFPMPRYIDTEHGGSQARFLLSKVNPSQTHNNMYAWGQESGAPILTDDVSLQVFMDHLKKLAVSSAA
inactive: [1] 0.024 | filanesib 0.013 | zotarolimus 0.025 | idasanutlin -0.026 | alisertib -0.027 | [2] 0.043 | gefitinib 0.007 | [3] 0.01 | lapatinib -0.045 | pictilisib 0.049 | [4] 0.001 | crizotinib -0.016 | [5] 0.061 | [6] -0.102 | duvelisib 0.017 | gandotinib -0.109 | tozasertib 0.021 | [7] 0.03 | doramapimod -0.092 | ispinesib 0.023

RAVER1 (UniProt E9PAU2)
inactive: [1] 0.032 | filanesib -0.244 | zotarolimus 0.258 | idasanutlin 0.024 | alisertib 0.372 | [2] -0.898 | gefitinib 0.082 | [3] -0.099 | lapatinib 0.049 | pictilisib -0.002 | [4] 0.061 | crizotinib 0.049 | [5] 0.188 | [6] -0.381 | duvelisib 0.066 | gandotinib -0.091 | tozasertib 0.264 | [7] 0.132 | doramapimod 0.002 | ispinesib -0.171

RAD50, A0A494C0Y7
inactive: [1] -0.054 | filanesib 0.001 | zotarolimus -0.021 | idasanutlin -0.05 | alisertib 0.127 | [2] -0.077 | [3] 0.035 | lapatinib -0.142 | pictilisib 0.085 | [4] 0.029 | crizotinib -0.024 | [6] 0.204 | duvelisib 0.067 | gandotinib 0.021 | tozasertib -0.042 | [7] 0.054 | doramapimod 0.034 | ispinesib -0.054

SDHAF4 (UniProt Q5VUM1)
Sequence of UniProt Q5VUM1 (Q5VUM1 whole entry, looked up): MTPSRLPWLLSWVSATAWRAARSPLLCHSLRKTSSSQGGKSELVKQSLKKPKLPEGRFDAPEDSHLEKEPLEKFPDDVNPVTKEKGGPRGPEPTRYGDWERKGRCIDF
inactive: [1] -0.072 | filanesib 0.034 | zotarolimus -0.01 | idasanutlin -0.223 | alisertib -0.073 | [2] -0.026 | gefitinib 0.026 | [3] 0.096 | lapatinib -0.154 | [4] 0.033 | crizotinib -0.047 | [5] 0.153 | [6] 0.181 | duvelisib 0.003 | tozasertib 0 | [7] -0.038 | doramapimod 0.091

RCOR3 isoform 3 (UniProt Q9P2K3)
inactive: [1] -0.019 | filanesib 0.084 | zotarolimus -0.011 | idasanutlin -0.046 | alisertib -0.145 | [2] 0.14 | gefitinib 0.013 | [3] 0.011 | lapatinib 0 | pictilisib -0.106 | [4] -0.039 | crizotinib -0.117 | [6] -0.061 | duvelisib 0.105 | gandotinib -0.015 | tozasertib 0.091 | [7] 0.104 | doramapimod -0.047 | ispinesib -0.065

SCAMP2 (UniProt H3BUB6)
inactive: [1] -0.27 | filanesib 0.126 | zotarolimus -0.217 | idasanutlin 0.134 | alisertib -0.019 | [2] 0.319 | gefitinib 0.003 | [3] 0.188 | lapatinib -0.329 | [4] 0.085 | crizotinib 0.128 | [5] -0.011 | [6] 0.317 | duvelisib 0.166 | tozasertib -0.159 | [7] -0.305 | doramapimod -0.088 | ispinesib -0.258

RNF167 (UniProt Q9H6Y7)
inactive: [1] -0.062 | filanesib -0.032 | zotarolimus -0.033 | idasanutlin 0.018 | alisertib -0.014 | [2] -0.084 | gefitinib -0.013 | [3] 0.016 | lapatinib 0.024 | pictilisib -0.029 | [4] 0.087 | crizotinib -0.133 | [5] -0.097 | [6] 0.082 | duvelisib -0.026 | gandotinib -0.045 | tozasertib 0.027 | [7] 0.018 | doramapimod -0.056
active: ispinesib -0.668

RGS10 (UniProt O43665)
Sequence of UniProt O43665 (O43665 whole entry, looked up): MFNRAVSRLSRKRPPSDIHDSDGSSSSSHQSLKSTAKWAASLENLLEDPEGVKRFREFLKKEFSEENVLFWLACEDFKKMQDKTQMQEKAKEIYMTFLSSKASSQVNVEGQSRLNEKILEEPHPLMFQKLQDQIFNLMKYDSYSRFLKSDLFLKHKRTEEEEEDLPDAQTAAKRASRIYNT
inactive: [1] -0.023 | filanesib -0.081 | zotarolimus 0.115 | idasanutlin 0.086 | alisertib -0.053 | [2] 0.003 | gefitinib 0.056 | [3] -0.014 | lapatinib 0.029 | pictilisib -0.028 | [4] 0.014 | crizotinib -0.045 | [5] 0.012 | [6] -0.231 | duvelisib 0.008 | gandotinib -0.023 | tozasertib 0.053 | [7] 0.024 | doramapimod 0.006 | ispinesib 0.017

SCAF8 isoform 2 (UniProt Q9UPN6)
inactive: [1] 0.026 | filanesib 0.002 | zotarolimus 0.022 | idasanutlin -0.003 | alisertib -0.027 | [2] 0.048 | gefitinib 0.058 | [3] 0.015 | lapatinib -0.007 | pictilisib -0.055 | [4] 0.085 | crizotinib -0.011 | [5] 0.1 | [6] -0.018 | duvelisib 0.053 | gandotinib -0.098 | tozasertib -0.039 | [7] 0.065 | doramapimod 0.003 | ispinesib -0.181

SCO2 (UniProt O43819)
Sequence of UniProt O43819 (O43819 whole entry, looked up): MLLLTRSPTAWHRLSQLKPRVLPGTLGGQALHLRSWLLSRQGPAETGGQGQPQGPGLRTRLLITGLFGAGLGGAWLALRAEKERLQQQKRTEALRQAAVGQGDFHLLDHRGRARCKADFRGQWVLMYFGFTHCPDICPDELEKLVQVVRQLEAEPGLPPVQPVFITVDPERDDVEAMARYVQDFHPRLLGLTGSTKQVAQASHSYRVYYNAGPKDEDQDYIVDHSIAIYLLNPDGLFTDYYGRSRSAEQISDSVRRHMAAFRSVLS
inactive: [1] -0.078 | filanesib 0.039 | zotarolimus 0.057 | idasanutlin -0.099 | alisertib -0.103 | [2] -0.097 | [3] 0.117 | lapatinib 0 | pictilisib -0.015 | [4] 0.062 | crizotinib -0.106 | [5] 0.05 | [6] -0.016 | duvelisib 0.14 | gandotinib 0.026 | tozasertib 0 | [7] 0.061 | doramapimod -0.031 | ispinesib -0.134

RELA (UniProt Q04206)
Sequence of UniProt Q04206 (Q04206 whole entry, looked up): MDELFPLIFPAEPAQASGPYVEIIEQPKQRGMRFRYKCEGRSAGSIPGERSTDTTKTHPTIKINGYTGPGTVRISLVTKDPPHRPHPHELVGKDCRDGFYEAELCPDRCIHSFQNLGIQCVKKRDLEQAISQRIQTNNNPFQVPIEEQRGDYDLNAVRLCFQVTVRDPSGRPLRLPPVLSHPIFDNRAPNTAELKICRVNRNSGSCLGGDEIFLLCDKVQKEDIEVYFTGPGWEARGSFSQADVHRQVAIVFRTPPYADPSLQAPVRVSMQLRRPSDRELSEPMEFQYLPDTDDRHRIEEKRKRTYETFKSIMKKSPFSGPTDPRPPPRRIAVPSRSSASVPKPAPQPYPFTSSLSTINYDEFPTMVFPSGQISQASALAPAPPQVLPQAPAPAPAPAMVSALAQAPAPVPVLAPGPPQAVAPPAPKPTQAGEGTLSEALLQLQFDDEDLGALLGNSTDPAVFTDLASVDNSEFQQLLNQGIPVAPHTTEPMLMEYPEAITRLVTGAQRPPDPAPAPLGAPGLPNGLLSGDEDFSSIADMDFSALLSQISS
inactive: [1] 0.025 | filanesib -0.002 | zotarolimus 0.024 | idasanutlin -0.039 | alisertib -0.028 | [2] -0.031 | gefitinib 0.023 | [3] 0.005 | lapatinib 0.012 | pictilisib -0.007 | [4] 0.03 | crizotinib 0.036 | [5] 0.005 | [6] -0.029 | duvelisib 0.018 | gandotinib -0.086 | tozasertib 0.059 | [7] 0.055 | ispinesib 0.017

RBM4 (UniProt Q9BWF3)
Sequence of UniProt Q9BWF3 (Q9BWF3 whole entry, looked up): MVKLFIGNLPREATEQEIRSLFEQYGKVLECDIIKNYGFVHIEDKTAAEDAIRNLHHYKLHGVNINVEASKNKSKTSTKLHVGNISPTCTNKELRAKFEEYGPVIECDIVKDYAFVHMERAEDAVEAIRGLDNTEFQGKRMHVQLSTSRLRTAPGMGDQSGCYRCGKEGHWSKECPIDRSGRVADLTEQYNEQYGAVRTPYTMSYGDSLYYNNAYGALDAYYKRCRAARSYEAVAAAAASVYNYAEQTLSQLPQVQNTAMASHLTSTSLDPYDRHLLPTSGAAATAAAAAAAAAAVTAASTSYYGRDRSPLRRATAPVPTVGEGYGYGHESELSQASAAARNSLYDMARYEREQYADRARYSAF
inactive: [1] -0.071 | filanesib 0.065 | zotarolimus 0.035 | idasanutlin 0.051 | alisertib 0.038 | [2] -0.036 | gefitinib -0.04 | [3] -0.038 | lapatinib 0.024 | pictilisib 0.005 | [4] -0.024 | crizotinib -0.04 | [5] -0.081 | [6] 0.06 | duvelisib -0.058 | gandotinib -0.037 | tozasertib -0.023 | [7] 0.021 | doramapimod 0.021 | ispinesib -0.094

SETMAR (UniProt Q53H47)
Sequence of UniProt Q53H47 (Q53H47 whole entry, looked up): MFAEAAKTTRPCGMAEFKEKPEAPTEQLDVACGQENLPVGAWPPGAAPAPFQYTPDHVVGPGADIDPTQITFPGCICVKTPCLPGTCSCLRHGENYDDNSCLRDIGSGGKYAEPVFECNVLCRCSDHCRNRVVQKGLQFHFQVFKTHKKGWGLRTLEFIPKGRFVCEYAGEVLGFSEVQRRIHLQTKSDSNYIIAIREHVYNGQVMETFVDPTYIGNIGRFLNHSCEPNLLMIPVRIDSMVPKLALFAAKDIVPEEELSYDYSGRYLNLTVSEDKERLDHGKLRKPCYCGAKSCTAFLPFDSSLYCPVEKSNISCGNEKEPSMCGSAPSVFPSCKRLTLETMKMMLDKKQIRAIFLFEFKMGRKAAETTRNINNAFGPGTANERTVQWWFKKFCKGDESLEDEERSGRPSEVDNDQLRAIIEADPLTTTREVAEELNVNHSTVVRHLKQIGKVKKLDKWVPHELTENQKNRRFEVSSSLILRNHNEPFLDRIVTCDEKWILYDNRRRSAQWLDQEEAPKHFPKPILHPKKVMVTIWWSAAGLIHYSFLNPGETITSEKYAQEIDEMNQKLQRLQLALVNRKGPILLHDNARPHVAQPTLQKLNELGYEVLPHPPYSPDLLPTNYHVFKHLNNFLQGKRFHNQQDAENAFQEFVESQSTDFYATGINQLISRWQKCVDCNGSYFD
inactive: [1] -0.135 | filanesib -0.065 | zotarolimus 0.048 | idasanutlin -0.037 | alisertib 0.014 | [2] -0.002 | gefitinib -0.044 | [3] 0.004 | lapatinib 0.018 | pictilisib -0.009 | [4] 0.077 | crizotinib 0.036 | [5] -0.028 | [6] 0.134 | duvelisib -0.004 | gandotinib -0.129 | tozasertib -0.061 | [7] 0.003 | doramapimod 0.024 | ispinesib 0.164

SLC12A5 (UniProt Q9H2X9)
Sequence of UniProt Q9H2X9 (Q9H2X9 whole entry, looked up): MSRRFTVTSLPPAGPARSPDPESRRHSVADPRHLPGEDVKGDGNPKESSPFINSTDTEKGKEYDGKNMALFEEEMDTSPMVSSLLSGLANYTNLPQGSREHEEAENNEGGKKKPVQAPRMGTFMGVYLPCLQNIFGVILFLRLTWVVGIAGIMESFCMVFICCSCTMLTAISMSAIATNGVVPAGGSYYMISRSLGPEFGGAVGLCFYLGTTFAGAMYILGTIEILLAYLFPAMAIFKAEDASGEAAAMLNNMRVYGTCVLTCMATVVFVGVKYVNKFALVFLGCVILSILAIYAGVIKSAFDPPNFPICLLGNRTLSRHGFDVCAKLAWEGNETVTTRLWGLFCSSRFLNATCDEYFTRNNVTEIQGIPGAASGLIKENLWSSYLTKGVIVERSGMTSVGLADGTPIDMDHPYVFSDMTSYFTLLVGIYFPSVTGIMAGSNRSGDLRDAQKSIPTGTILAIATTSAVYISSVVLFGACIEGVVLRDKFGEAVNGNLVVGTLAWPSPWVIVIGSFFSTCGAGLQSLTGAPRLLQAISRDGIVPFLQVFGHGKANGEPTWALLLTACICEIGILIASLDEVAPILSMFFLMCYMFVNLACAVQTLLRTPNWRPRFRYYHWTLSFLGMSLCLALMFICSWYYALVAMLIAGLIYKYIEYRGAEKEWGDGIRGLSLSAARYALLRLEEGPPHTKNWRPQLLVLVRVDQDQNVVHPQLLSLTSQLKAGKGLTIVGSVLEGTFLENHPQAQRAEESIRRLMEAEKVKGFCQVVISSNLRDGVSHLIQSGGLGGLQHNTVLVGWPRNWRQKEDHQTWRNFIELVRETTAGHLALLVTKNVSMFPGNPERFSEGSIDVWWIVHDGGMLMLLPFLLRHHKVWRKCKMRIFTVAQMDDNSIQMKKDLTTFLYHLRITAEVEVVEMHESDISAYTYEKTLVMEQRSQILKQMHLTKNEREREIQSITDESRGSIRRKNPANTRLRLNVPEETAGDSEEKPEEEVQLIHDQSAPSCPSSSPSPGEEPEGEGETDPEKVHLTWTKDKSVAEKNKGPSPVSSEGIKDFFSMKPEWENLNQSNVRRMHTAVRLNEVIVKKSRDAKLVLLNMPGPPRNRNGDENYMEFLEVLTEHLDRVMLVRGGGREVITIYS
inactive: [1] 0.323 | filanesib -0.071 | zotarolimus -0.076 | idasanutlin 0.017 | alisertib 0.299 | [2] -0.097 | [3] 0.124 | lapatinib 0.085 | [4] 0.089 | crizotinib 0.001 | [5] 0.028 | [6] 0.027 | duvelisib -0.07 | tozasertib -0.039 | [7] 0.083 | doramapimod 0.234

RPAIN isoform 8 (UniProt Q86UA6)
Sequence of UniProt Q86UA6 (Q86UA6 whole entry, looked up): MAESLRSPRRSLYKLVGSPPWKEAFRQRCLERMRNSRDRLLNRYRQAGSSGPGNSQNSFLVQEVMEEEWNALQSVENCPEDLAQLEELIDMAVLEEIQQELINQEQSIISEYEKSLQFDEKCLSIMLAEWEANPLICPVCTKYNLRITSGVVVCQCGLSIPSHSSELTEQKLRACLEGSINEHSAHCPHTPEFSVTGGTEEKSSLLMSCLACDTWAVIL
inactive: [1] -0.055 | filanesib 0.006 | zotarolimus 0.028 | idasanutlin 0.109 | [2] -0.061 | lapatinib -0.063 | [4] -0.024 | crizotinib 0.144 | [5] 0.385 | [6] -0.039 | duvelisib 0.123 | tozasertib 0.07 | [7] 0.078 | doramapimod -0.04 | ispinesib -0.155
